Data as given in the supplement of paper PMC6555819.

Tests used:
Assay in all cases: PBM binding z-score (relative to random genomic background probes); higher = stronger binding; sequences stand for … in GC…GCGATTGACAGCGTAGAATGAAGG
[1] = system: RARb homodimer (NR concentration 270 nM)
Method in brief: (§1)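 Antibodies against each partner of ligand-free nuclear receptor dimers (one per run) detected binding on custom Agilent 4×180K protein-binding microarrays after 1 h incubation. The double-stranded probes had 34-nt variable regions carrying direct-repeat seeds, single-nucleotide variants, half-site ablations and random human genomic background sequences. Binding z-scores, from regression-normalized fluorescence, use the random background probes as reference.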

[2] = system: RARg:RXRa (NR concentration 270 nM, RXRa partner concentration 90 nM)
Method in brief: as §1

[3] = system: RARg homodimer (NR concentration 270 nM)
Method in brief: as §1

[4] = system: RXRa DBDmut IVT, anti-RXR (DBD mutation: RXRa K156A/R161A, NR concentration 90 nM)
Method in brief: as §1

[5] = system: RXRa homodimer (NR concentration 180 nM)
Method in brief: as §1

[6] = system: THRa homodimer (NR concentration 90 nM)
Method in brief: as §1

[7] = system: VDR homodimer (NR concentration 270 nM)
Method in brief: as §1

[8] = system: VDR:RXRa (NR concentration 270 nM, RXRa partner concentration 90 nM)
Method in brief: as §1

Sequence	PBM binding z-score [1]	PBM binding z-score [2]	PBM binding z-score [3]	PBM binding z-score [4]	PBM binding z-score [5]	PBM binding z-score [6]	PBM binding z-score [7]	PBM binding z-score [8]
CGTCCAAGGTCAGCGAGGTCAGTGAATGCCGAGT	5.62	6.74	7.69	3.3	6.29	4.19	6.64	
CTCGAAAGGTCGATTGAGGTGAGTATACGGATAA	2.68	3.71	3.34	1.66	3.46	0.93	0.553	3.76
GGAACGAGGGCATTCGAGGTGATAGCATGGCGAT	1.3	1.4	1.47	2.66	1.07	0.517	1.77	
CAAACTAGGTCACGTAAGGTCAAAGTCGAATGAC	5.56	7.3	7.46	2.68	6.84	5.19	4.03	
TTACCAAGGTGAGCTGAGGTCATTGATCCAACTC	3.91	3.65	3.31	0.946	4.03	4.43	4.32	
AATACAGGGTCATCCTAGGCCAGAGTACGCACAG	3.81	5.57	4.83	3.9	6.16	1.97	3.52	5.38
CGAACTAGATCAGAACAGGACAGTGAAGGATGAT	0.0748	-0.355	0.431	0.063	0.00592	-0.243	-0.111	
CCTAGCAGGTCAATCTGGGTCACTCAAGGCTTGA	4.09	4.92	5.25	2.2	4.25	1.44	1.66	
GCTAGTTGGTCAGTAAAAGGTAACACACCGGTCG	1.31	0.845	0.741	0.148	0.462	0.175	0.0919	
CAAACTAGGTCACTGAGGTCAAAGTCCGTGCGTA	5.53	6.59	7.09	3.56	6.35	5.12	7.63	
CGCGAAAGGTCGGTTGAGGTGAGTATACGGATAA	2.23	2.88	2.61	0.708	2.44	1.65	0.652	
TAGCCTAGGTCAGATCGGGTCAGTATACGCTATA	3.56	3.77	4.62	-0.194	2.58	1.29	0.51	3.75
GCATATAGGTTATACAAGGTGAAAGTCCGATTGT	1.57	1.7	1.41	0.657	1.79	1.27	0.435	1.57
CGTCCAAGGTCAAAGGTCAGTGGAGAGATGACGG	5.56	8.71	8.02	4.1	10.1	2.93	4.05	6.82
AATACAGGGTCATCGGAGGCCAGAGTACGCACAG	4.26	5.91	5.05	3.51	6.76	1.96	3.88	
GCGACTGGGGCAAAGCAGGTCACCATAAGGTTGG	3.27	2.56	2.37	-0.174	2.09	1.37	0.256	
TTACCGAGGTGAGCTGAGGTCGTTGATCCAACTC	1.58	1.48	1.04	0.0413	1.7	1.88	1.73	
GGAACGTGGGCATTCGAGTTGATAGCATGGCGAT	-0.657	-0.318	-0.321	-0.166	-0.389	-1.07	0.0395	
CTCGAAAGGTCGTGCTCAGGTCAGTATACCAAAC	4.16	7.03	4.92	2.37	5.35	2.7	2.45	
ACTAGTTGGTCAACTGAGGTCACACACAATTCGG	4.82	4.49	4.46	1.89	4.58	4.84	3.22	
TAGCCTAGCTCAGATCGGGCCAGTATACGCTATA	-1.12	-0.862	-0.645	-1.11	-0.698	-0.99	-0.652	
